Assay results as given in PubChem BioAssay AID1259310 (The Scripps Research Institute Molecular Screening Center, 2017).
The campaign covered roughly 650,000 compounds. About 850 (0.13%) were called active. This is one part of a sample in which actives are shown more often than they occur. A number with no mark means an inactive call. No stated cut-off is given here; in the data, active means normalized activity above about 1.9%; inactive means the rest.

What follows are molecules tested against F-box/WD repeat-containing protein 7 (Homo sapiens) (UniProt Q969H0) (assay: FBW7 E3 ligase activators, primary screen, biochemical, AlphaScreen, human (AID 1259310;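 further: purified mutant Fbw7 with reduced substrate affinity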)). Settings: AlphaScreen FBW7–phospho-cyclin E peptide binding, activator screen; at 26.1 µM; active compounds read high.
F-box/WD repeat-containing protein 7 (Homo sapiens), sequence (Q969H0 whole entry, looked up): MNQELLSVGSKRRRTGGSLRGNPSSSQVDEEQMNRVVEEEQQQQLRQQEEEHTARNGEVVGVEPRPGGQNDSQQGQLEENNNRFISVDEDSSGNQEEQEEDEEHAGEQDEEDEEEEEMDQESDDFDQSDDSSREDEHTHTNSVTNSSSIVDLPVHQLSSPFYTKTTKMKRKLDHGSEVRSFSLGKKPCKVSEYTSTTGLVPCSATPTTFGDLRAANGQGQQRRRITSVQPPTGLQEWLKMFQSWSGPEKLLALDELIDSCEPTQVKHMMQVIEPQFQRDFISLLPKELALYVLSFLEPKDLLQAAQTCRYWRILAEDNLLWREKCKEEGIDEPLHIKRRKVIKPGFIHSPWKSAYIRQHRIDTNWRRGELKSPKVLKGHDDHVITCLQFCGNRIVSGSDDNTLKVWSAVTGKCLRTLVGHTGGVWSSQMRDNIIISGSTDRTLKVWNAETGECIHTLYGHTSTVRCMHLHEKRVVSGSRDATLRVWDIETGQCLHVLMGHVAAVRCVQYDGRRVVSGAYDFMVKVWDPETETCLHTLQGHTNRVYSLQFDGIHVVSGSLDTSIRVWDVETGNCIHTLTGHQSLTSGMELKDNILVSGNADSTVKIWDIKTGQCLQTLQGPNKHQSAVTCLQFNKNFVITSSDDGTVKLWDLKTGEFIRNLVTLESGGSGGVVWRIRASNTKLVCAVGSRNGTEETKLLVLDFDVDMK

| SMILES | normalized activity (activation) |
| --- | --- |
| C[N+](C)(C)CCNC(=O)c1c(O)c2c([nH]c1=O)CCCC2 | 0.2% |
| COCCn1nnnc1C(c1cc2ccc(C)cc2[nH]c1=O)N1CCCC1 (configuration not stated) | -0.04% |
| CN(C)c1cccc(Nc2cccc(C(=O)NC3CC3)n2)c1 | -0.12% |
| O=C(COC(=O)c1ccccc1F)NCc1ccco1 | -0.11% |
| O=[N+]([O-])c1ccc(S(=O)(=O)NCCc2ccccc2)cc1 | 0.18% |
| COc1ccc2c(c1)c(=O)c1ccccc1n2CC(=O)Nc1ccc(F)cc1 | 0% |
| NNC(=O)CNC(=O)CNS(=O)(=O)c1ccc([N+](=O)[O-])cc1 | 1.97% (active) |
| Nc1nnc(-c2ccc(Cn3c(-c4cncs4)nc4ccccc43)cc2)s1 | 0.1% |
| Cc1ccc2[nH]cc(C(=O)c3ccccc3)c(=O)c2c1 | 0.18% |
| Cc1c(C(=O)N2CCCC2)oc2c1-c1nn(CC(=O)N3CCCC3)cc1CC2 | 8.41% (active) |
| COCCNc1ncc(-c2cccs2)cn1 | 0.02% |
| Cc1cccc(C)c1NC(=O)C(=O)NCCCO | 0.01% |
| COc1ccccc1NC(=O)c1c(C)nc(SCC(=O)c2ccccc2)c(C#N)c1-c1ccc(C)o1 | -0.03% |
| COc1ccc(NC(=O)c2sc3nc(-c4cccc([N+](=O)[O-])c4)cn3c2C)cc1 | -0.14% |
| O=C(NCCc1cccnc1)c1ccc2c(c1)CC(c1nc3ccc(-c4cn[nH]c4)cc3c(=O)[nH]1)CO2 (configuration not stated) | 3.03% (active) |
| Cc1cc(Nc2ccc(Cl)cc2)n2c(nc3ccccc32)c1C#N | -0.02% |
| O=C(O)COc1ccc(C2Nc3ccccc3S(=O)(=O)N2Cc2ccccc2)cc1 (configuration not stated) | -0.1% |
| CC(=O)Nc1ccc(Nc2nc(Nc3cnccn3)nc3c2ncn3-c2ccccc2)cc1 | 2.09% (active) |
| CCc1c(C)c(C#N)c2nc3ccccc3n2c1-n1ccnc1 | 2.07% (active) |
| CC(=O)c1cccc(-c2nc3ncnc(NCCOc4ccccc4)c3[nH]2)c1 | 0.01% |
| NC(=O)c1ccccc1NC(=S)NC(=O)/C=C/c1cccc([N+](=O)[O-])c1 | 0.01% |
| Cc1nc2c(C(=O)N3CCCC3)cnn2c(C)c1Cc1ccccc1Cl | -0.09% |
| COc1ccc(C2Nc3cccc4cccc(c34)N2)c(OC)c1OC | 0.39% |
| CN(C)CCN(C)c1nc(C2COc3ccc(C(N)=O)cc3C2)nc2ccc(-c3cn[nH]c3)cc12 (configuration not stated) | 1.23% |
| CCOC(=O)c1cnc2cc(C(F)(F)F)ccc2c1Nc1ccccc1F | -0.08% |
| O=C1CC(c2noc(-c3ccco3)n2)CN1c1ccccc1 (configuration not stated) | -0.17% |

| SMILES | normalized activity (activation) |
| --- | --- |
| Cc1ncn(-c2ccc(Nc3cc(-c4nocc4-c4ccccn4)ccn3)cc2)n1 | 2.76% (active) |
| CC(=O)Nc1ccc(Nc2nc(Nc3ccc(-n4ccnc4)cc3)nc3c2ncn3-c2ccsc2)cc1 | -0.15% |
| COc1ccc(OC)c(NS(=O)(=O)c2ccc(NC(=O)COc3ccccc3)cc2)c1 | -0.06% |
| CCCCOC(=O)c1cccc(NC(=O)CN2C(=O)c3ccccc3C2=O)c1 | 0.09% |
| CC1CCCN(S(=O)(=O)c2ccc3c(c2)OCC(=O)N3)C1 (configuration not stated) | 0.17% |
| COC(=O)c1ccc2c(c1)N(Cc1c(C)noc1C)C(=O)C(F)(F)O2 | 0.09% |
| Cc1ccc2nc(SCC(=O)Nc3ccccc3C(N)=O)[nH]c2c1 | 0.11% |
| CCCc1nn(CC(=O)N(C)C)c(=O)c2cc3ccsc3n12 | 3.43% (active) |
| O=C(CN(c1ccccc1)S(=O)(=O)c1ccccc1[N+](=O)[O-])N/N=C/c1ccco1 | 2.75% (active) |
| COc1ccc(CC(=O)NNC(=O)c2ccccc2Cl)cc1 | -0.11% |
| CCC(C)(C)C(=O)Nc1ccc(S(N)(=O)=O)cc1 | -0.09% |
| Cc1ccc(N=c2scc(C)n2CCCO)cc1 | -0.38% |
| CC(=O)c1ccc(N2C(=O)C3C(C2=O)C2(C)c4ccccc4C3(C)c3ccccc32)cc1 (configuration not stated) | -0.19% |
| CCOc1ccc(-n2nc(C(=O)Nc3ccccc3C(F)(F)F)c3ccccc3c2=O)cc1 | -0.03% |
| CCCC(c1nnnn1C(C)(C)C)N1CCN(Cc2ccccc2)CC1 (configuration not stated) | 0.01% |
| COc1cccc(OC)c1C(=O)OCC(=O)NC1CCCCC1C (configuration not stated) | -0.19% |
| CC(=O)N(Cc1cc2cc(C)cc(C)c2[nH]c1=O)CC1CCCO1 (configuration not stated) | 0.12% |
| Cc1sc2ncn3c(SCC(=O)N4CCc5ccccc54)nnc3c2c1C | -0.09% |
| O=C(Cc1cccs1)NCCS(=O)(=O)N1CCN(c2ccccn2)CC1 | 0.01% |
| CCC(C)(C(=O)Nc1ccc2c(c1)OCCO2)N(Cc1ccco1)C(=O)c1ccccc1O (configuration not stated) | -0.01% |
| CCOc1ccc2c(=O)c(Oc3ccccc3)c(C(F)(F)F)oc2c1C | 0.9% |
| O=C(c1nc2ccccc2s1)N1CCN(c2nc3ccccc3s2)CC1 | 0.01% |
| Cc1ccc2nc(NC(=O)c3cc(-c4ccc(Cl)s4)nc4ccccc34)sc2c1 | -0.02% |
| CC(=O)Nc1ccc(C(=O)NNC(=O)C(C)Oc2ccc(Cl)cc2Cl)cc1 (configuration not stated) | -1.25% |
| CCOC(=O)N1CCC(NC(=O)CC2C(=O)NCCN2Cc2ccoc2)CC1 (configuration not stated) | 0.27% |
| CCCCOC(=O)C1=C(C)N(C)C(=O)NC1c1cc(Cl)c(O)c(OC)c1 (configuration not stated) | -0.11% |
